PubChem BioAssay (NCATS)
Results filed as inconclusive are left out. Activity calls are given as the source filed them. The call rests on the fitted dose curve; in most records, active means well fitted curve in the direction sought with a large enough effect; inconclusive means small, poorly fitted or top-dose-only effect, or another doubt; inactive means no such curve, though single readings can be large; an effect the other way counts as inactive or inconclusive.

Assays:
[1] = Quantitative High-Throughput drug screen in 47 multiple myeloma cell lines against the NCATS MIPE library collection: KHM11_PLB cell viability assay (AID 1918962); further: nearly all actives have a fitted effect of over 35% in size
How it was run: (§1)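 CellTiter-Glo luminescence (ATP) after 48 h compound exposure, 37C/5% CO2; 500 cells/well; MIPE 4.0 approved/investigational drugs pinned in; DMSO = 100%, media only = 0% viability.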

[2] = Quantitative High-Throughput drug screen in 47 multiple myeloma cell lines against the NCATS MIPE library collection: INA6_PLB cell viability assay (AID 1918965; further: nearly all actives have a fitted effect of over 55% in size)
How it was run: (§2)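 Myeloma cells (500 per well) were exposed to MIPE 4.0 compounds by pin transfer and incubated 48 hours at 37C, 5% CO2. Viability was read as ATP by CellTiter-Glo luminescence, normalised to DMSO (100%) and media-only (0%) wells.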

[3] = Quantitative High-Throughput drug screen in 47 multiple myeloma cell lines against the NCATS MIPE library collection: H1112_PLB cell viability assay (AID 1918967; further: nearly all actives have a fitted effect of over 30% in size)
How it was run: as §1

[4] = Quantitative High-Throughput drug screen in 47 multiple myeloma cell lines against the NCATS MIPE library collection: Karpas25_ECACC cell viability assay (AID 1918968; further: nearly all actives have a fitted effect of over 35% in size)
How it was run: as §1

[5] = Quantitative High-Throughput drug screen in 47 multiple myeloma cell lines against the NCATS MIPE library collection: KMS26_JCRB cell viability assay (AID 1918975); further: nearly all actives have a fitted effect of over 45% in size
How it was run: (§3)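 We plated 500 myeloma cells per well, pinned in MIPE 4.0 compounds, and incubated for 48 hours at 37C. ATP was then quantified with CellTiter-Glo, with DMSO and media-only wells defining 100% and 0%.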

[6] = Quantitative High-Throughput drug screen in 47 multiple myeloma cell lines against the NCATS MIPE library collection: MMM1_PLB cell viability assay (AID 1918976); further: nearly all actives have a fitted effect of over 35% in size
How it was run: (§4)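 Myeloma cells (500/well) treated with MIPE 4.0 compounds for 48 h at 37 °C, 5% CO2. Viability read as ATP via CellTiter-Glo luminescence after 5 min at RT; DMSO-only wells = 100%, media-only = 0% viability.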

[7] = Quantitative High-Throughput drug screen in 47 multiple myeloma cell lines against the NCATS MIPE library collection: NCIH929_DSMZ cell viability assay (AID 1918978); further: nearly all actives have a fitted effect of over 35% in size
How it was run: as §4

[8] = Quantitative High-Throughput drug screen in 47 multiple myeloma cell lines against the NCATS MIPE library collection: OCIMY1_PLB cell viability assay (AID 1918979); further: nearly all actives have a fitted effect of over 35% in size
How it was run: as §4

[9] = Quantitative High-Throughput drug screen in 47 multiple myeloma cell lines against the NCATS MIPE library collection: MM1R_ATCC cell viability assay (AID 1918981); further: nearly all actives have a fitted effect of over 35% in size
How it was run: as §4

[10] = Quantitative High-Throughput drug screen in 47 multiple myeloma cell lines against the NCATS MIPE library collection: LP1_DSMZ cell viability assay (AID 1918982); further: nearly all actives have a fitted effect of over 35% in size
How it was run: as §4

[11] = Quantitative High-Throughput drug screen in 47 multiple myeloma cell lines against the NCATS MIPE library collection: JIM3_ECACC cell viability assay (AID 1918963; further: nearly all actives have a fitted effect of over 35% in size)
How it was run: as §1

[12] = Quantitative High-Throughput drug screen in 47 multiple myeloma cell lines against the NCATS MIPE library collection: JIM1_ECACC cell viability assay (AID 1918964)
How it was run: as §1

[13] = Quantitative High-Throughput drug screen in 47 multiple myeloma cell lines against the NCATS MIPE library collection: JJN3_DSMZ cell viability assay (AID 1918966; further: nearly all actives have a fitted effect of over 50% in size)
How it was run: as §1

[14] = Quantitative High-Throughput drug screen in 47 multiple myeloma cell lines against the NCATS MIPE library collection: KMS27_JCRB cell viability assay (AID 1918970); settings: KMS27 myeloma cells, CellTiter-Glo ATP viability, 48 h; viability (% of DMSO): at 45.8 µM (top of the series); further: nearly all actives have a fitted effect of over 30% in size
How it was run: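 Each line is seeded at 500 cells per well and treated with library compounds for 48 hours under 37 °C, 5% CO2. CellTiter-Glo is then added for 5 min at room temperature before median relative luminescence is recorded.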

[15] = Quantitative High-Throughput drug screen in 47 multiple myeloma cell lines against the NCATS MIPE library collection: KMS12BM_JCRB cell viability assay (AID 1918971); further: nearly all actives have a fitted effect of over 35% in size
How it was run: as §3

[16] = Quantitative High-Throughput drug screen in 47 multiple myeloma cell lines against the NCATS MIPE library collection: KMS12PE_JCRB cell viability assay (AID 1918972); further: nearly all actives have a fitted effect of over 30% in size
How it was run: as §2

[17] = Quantitative High-Throughput drug screen in 47 multiple myeloma cell lines against the NCATS MIPE library collection: KMS20_JCRB cell viability assay (AID 1918973); further: nearly all actives have a fitted effect of over 45% in size
How it was run: as §1

[18] = Quantitative High-Throughput drug screen in 47 multiple myeloma cell lines against the NCATS MIPE library collection: KMS21BM_JCRB cell viability assay (AID 1918974); settings: ATP luminescence, 48 h; viability: at 45.8 µM (top of the series)
How it was run: as §1

[19] = Quantitative High-Throughput drug screen in 47 multiple myeloma cell lines against the NCATS MIPE library collection: MOLP8_DSMZ cell viability assay (AID 1918977); further: nearly all actives have a fitted effect of over 45% in size
How it was run: as §4

[20] = Quantitative High-Throughput drug screen in 47 multiple myeloma cell lines against the NCATS MIPE library collection: MM1S_ATCC cell viability assay (AID 1918980); further: nearly all actives have a fitted effect of over 45% in size
How it was run: as §4

Measured: Potency
Potency means the concentration at half of the fitted maximal effect.

c1coc(CNc2ncnc3nc[nH]c23)c1
active: [6] 1.87 µM
inactive: [1] | [2] | [3] | [4] | [5] | [7] | [8] | [9] | [10]

CC(C=CC(=O)NO)=C[C@@H](C)C(=O)c1ccc(N(C)C)cc1
active: [11] 0.743 µM | [12] 0.296 µM | [2] 0.0833 µM | [13] 0.187 µM | [3] 0.372 µM | [4] 0.264 µM | [14] 0.264 µM | [15] 0.264 µM | [16] 0.235 µM | [17] 0.148 µM | [18] 0.166 µM | [5] 0.264 µM | [6] 0.187 µM | [19] 0.0935 µM | [7] 0.296 µM | [8] 0.372 µM | [20] 0.187 µM | [9] 0.132 µM | [10] 0.372 µM

CS[C@H]1SC[C@@H]2C(=O)N(C)[C@H](C(C)C)C(=O)OC[C@H](NC(=O)c3cnc4ccccc4n3)C(=O)N[C@H](C)C(=O)N(C)[C@@H]1C(=O)N(C)[C@H](C(C)C)C(=O)OC[C@H](NC(=O)c1cnc3ccccc3n1)C(=O)N[C@H](C)C(=O)N2C
active: [1] 0.0093 µM | [2] 0.001 µM | [13] 0.0053 µM | [3] 0.0118 µM | [4] 0.001 µM | [14] 0.001 µM | [15] 0.003 µM | [16] 0.001 µM | [5] 0.0132 µM | [6] 0.0118 µM | [7] 0.001 µM | [8] 0.0209 µM | [20] 0.003 µM | [9] 0.0019 µM | [10] 0.0066 µM

CC(Cc1ccc(O)c(O)c1)(NN)C(=O)O (stereo not given)
inactive: [1] | [12] | [2] | [3] | [14] | [16] | [7]
active: [13] 23.5 µM | [15] 26.4 µM | [6] 11.8 µM

Cc1ccc2nc(NCCN)c3ncc(C)n3c2c1
active: [11] 8.33 µM | [12] 3.32 µM | [2] 5.9 µM | [13] 1.66 µM | [3] 4.69 µM | [4] 9.35 µM | [14] 6.62 µM | [15] 3.72 µM | [16] 9.35 µM | [17] 6.62 µM | [5] 2.64 µM | [6] 2.64 µM | [19] 4.18 µM | [8] 14.8 µM | [20] 1.66 µM | [9] 3.32 µM | [10] 2.64 µM

C[C@H](NC(=O)[C@@H](O)c1cc(F)cc(F)c1)C(=O)N[C@@H]1C(=O)N(C)c2ccccc2-c2ccccc21
inactive: [1] | [2] | [13] | [4] | [16] | [17] | [5] | [19] | [8] | [10]
active: [3] 14.8 µM

CCOc1cc2ncc(C#N)c(Nc3ccc(OCc4ccccn4)c(Cl)c3)c2cc1NC(=O)C=CCN(C)C
active: [1] 0.935 µM | [12] 0.418 µM | [2] 0.264 µM | [13] 5.9 µM | [4] 0.662 µM | [14] 0.264 µM | [15] 5.26 µM | [16] 0.264 µM | [17] 0.935 µM | [5] 18.7 µM | [7] 0.833 µM | [20] 0.526 µM

Cc1coc2c1C(=O)C(=O)c1c-2ccc2c(C)cccc12
inactive: [1] | [12]
active: [2] 13.2 µM | [13] 18.7 µM | [4] 2.96 µM | [15] 13.2 µM | [5] 6.62 µM | [6] 20.9 µM | [19] 9.35 µM | [9] 20.9 µM

C[C@]12C=CC(=O)N[C@@H]1CC[C@H]1[C@H]3CC[C@@H](C(=O)Nc4cc(C(F)(F)F)ccc4C(F)(F)F)[C@@]3(C)CC[C@@H]12
active: [13] 18.7 µM | [3] 13.2 µM | [4] 11.8 µM | [15] 20.9 µM
inactive: [1] | [11] | [14] | [16] | [8] | [10]

C[C@H](NC(=O)Cc1cc(F)cc(F)c1)C(=O)N[C@H](C(=O)OC(C)(C)C)c1ccccc1
active: [15] 4.69 µM
inactive: [1] | [3] | [4] | [14] | [16] | [5] | [7] | [8] | [20] | [10]

c1cc(N[C@@H]2CCNC2)nc(-c2cnc3ccc(-c4cn[nH]c4)cn23)c1
active: [1] 3.32 µM | [12] 4.18 µM | [2] 0.935 µM | [13] 5.9 µM | [3] 11.8 µM | [4] 5.9 µM | [14] 2.64 µM | [15] 16.6 µM | [16] 16.6 µM | [17] 11.8 µM | [5] 14.8 µM | [19] 2.96 µM | [7] 13.2 µM | [9] 20.9 µM
inactive: [8]

O=C(C=CC=Cc1ccc2c(c1)OCO2)N1CCCCC1
active: [16] 16.6 µM
inactive: [1] | [11] | [13] | [3] | [15] | [19] | [7] | [8] | [10]
